PrPC surface inh: reduces human prion protein on the cell surface. cell surface PrPC, TR-FRET read-out. inhibition, % at 13.8 µM. 0.43% of 370,000 active. AID 720596; in the data active means inhibition above about 24%
PriA SSB inh: K. pneumoniae PriA-SSBct interaction inhibition | AID 1272365 | inhibition, % at 33 µM | 0.6% of 430,000 active | AlphaScreen SSBct-PriA binding, biotinylated peptide; in the data active means inhibition mostly above about 37%, no sharp cut-off; inactive means mostly below about 20%
Rv3671c protease: inhibits the M. tuberculosis serine protease Rv3671c; P9WHR9; inhibition, % at 5.96 µM; 0.048% of 320,000 active; in the data active means inhibition above about 38%;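 further: extracellular domain of Rv3671c used as enzyme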
Target sequence (P9WHR9 whole entry, looked up, the tested form may be a part): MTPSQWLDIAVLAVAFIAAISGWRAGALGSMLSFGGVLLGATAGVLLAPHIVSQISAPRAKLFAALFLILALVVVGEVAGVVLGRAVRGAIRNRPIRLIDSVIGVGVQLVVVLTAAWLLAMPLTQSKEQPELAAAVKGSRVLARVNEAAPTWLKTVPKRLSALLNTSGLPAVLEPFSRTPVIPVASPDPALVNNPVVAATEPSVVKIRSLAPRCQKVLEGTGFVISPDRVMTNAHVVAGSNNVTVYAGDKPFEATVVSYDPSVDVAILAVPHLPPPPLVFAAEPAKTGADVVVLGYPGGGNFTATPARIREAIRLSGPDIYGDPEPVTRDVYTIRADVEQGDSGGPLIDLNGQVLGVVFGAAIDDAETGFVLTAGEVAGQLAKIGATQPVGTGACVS
PrP UTR inh: inhibition of PrP 5' UTR reporter expression; cell-based PrP 5' UTR mRNA reporter, plate reader; inhibition, % (no concentration beside the values); 0.35% of 340,000 active; in the data active means inhibition above about 52%
Mtb UGM inh: blocks M. tuberculosis UGM enzyme. P9WIQ1. purified UGM, fluorescence polarization probe displacement. inhibition, % at 10 µM. 0.06% of 320,000 active; in the data active means inhibition above about 10%, passing the limit was not always enough
FadD28 binding: M. tuberculosis FadD28 bisubstrate binding inhibition; FadD28 bisubstrate probe binding, fluorescence polarization; inhibition, % at 12.5 µM; 0.22% of 360,000 active; AID 588549; in the data active means inhibition above about 8.5%, passing the limit was not always enough
Each line names hits and unclear results; the compound was inactive in the other large screens; ! = a repeat was not active. Rows were chosen to be rich in hits. Some 1.2% of all compounds tested hit in one or more screens of this group.

COCCNc1oc2c(c1-c1cccc([N+](=O)[O-])c1)c(=O)oc1ccc(C)cc12	none (no result: PrPC surface inh, Rv3671c protease, PrP UTR inh, Mtb UGM inh, FadD28 binding)
COC(=O)c1ccc(Oc2nc3c(c(=O)n(C)c(=O)n3C)n2CCC(C)C)cc1	none
Cn1c(=O)oc2cc(S(=O)(=O)N3CCC(C(=O)N4CCN(c5ccccc5)CC4)CC3)ccc21	none
CCCc1cc(=O)[nH]c(-n2nc(C)cc2NC(=O)C(C)(C)CCl)n1	PriA SSB inh 44 (no result: PrPC surface inh, Rv3671c protease, PrP UTR inh, Mtb UGM inh, FadD28 binding)
CCCCCCCCNC(C)C(O)c1ccc(SC(C)C)cc1 (centres undefined)	FadD28 binding 15
O=C(NCc1cncc(-c2cccs2)c1)C1CCOC1 (centres undefined)	none (no result: PrPC surface inh, Rv3671c protease, PrP UTR inh, Mtb UGM inh, FadD28 binding)
Nc1c(Cl)ncnc1NN=Cc1ccc2ccccc2n1	PriA SSB inh 54 (no result: PrPC surface inh, Rv3671c protease, PrP UTR inh, Mtb UGM inh, FadD28 binding)
COc1cccc(CNc2ccc3[nH]c(=O)[nH]c3c2)c1OCc1ccccc1Cl	PriA SSB inh 79
CC(=O)Nc1cccc(NC(C)=O)n1	none
O=C(NCCCn1ccnc1)C(=O)NCC1OCCN1S(=O)(=O)c1ccc([N+](=O)[O-])cc1 (centres undefined)	PriA SSB inh 80 (no result: PrPC surface inh, Rv3671c protease, PrP UTR inh, Mtb UGM inh, FadD28 binding)
CC1(C)CNc2cc(N)ccc2S1	PriA SSB inh 74
CC(C)c1nc(-c2ccc(N3CCN(C(=O)Cc4cn(C)c5ccccc45)CC3)nc2)no1	PriA SSB inh 61 (no result: PrPC surface inh, Rv3671c protease, PrP UTR inh, Mtb UGM inh, FadD28 binding)
CC1=NCCc2c1[nH]c1cc(O)ccc21	Mtb UGM inh 31
O=C(NCc1cccc(Oc2ccccn2)c1)c1ccccc1Br	none (no result: PrPC surface inh, Rv3671c protease, PrP UTR inh, Mtb UGM inh, FadD28 binding)
Clc1ccc(Nc2nc3ccc(Cl)cc3c(-c3ccccc3)c2-c2cc(-c3ccccc3)c3cc(Cl)ccc3n2)cc1	none (no result: PrPC surface inh, Rv3671c protease, PrP UTR inh, Mtb UGM inh, FadD28 binding)
O=C(NCc1ccc2c(c1)OCO2)C12CN(Cc3ccccc3)CC1C(c1cccc([N+](=O)[O-])c1)=NO2 (centres undefined)	PriA SSB inh 43
O=C(c1cc([N+](=O)[O-])ccc1Cl)N1c2ccccc2Sc2ccccc21	PriA SSB inh 62
C=CCn1cc(CN2CCC(C(=O)Nc3ccc(Oc4cccnc4)cc3)CC2)c(C)n1	FadD28 binding 16
CCOC(=O)c1cc2c(ccn2C)n1Cc1cc(C)ccc1C	PriA SSB inh 41
O=C(C1=C[C@H](c2ccc3c(c2)OCO3)C[C@H](OCc2ccc(CO)cc2)O1)N1CCCCCCC1	PriA SSB inh 41
Cc1nc(-c2ccccc2)sc1C(=O)NCCCn1nc(-c2cccnc2)ccc1=O	none (no result: PrPC surface inh, Rv3671c protease, PrP UTR inh, Mtb UGM inh, FadD28 binding)
CCOC(=O)c1nn(-c2ccccc2)c(=O)cc1NC(=O)c1ccc(Br)o1	none (no result: PrPC surface inh, Rv3671c protease, PrP UTR inh, Mtb UGM inh, FadD28 binding)
CCCCOc1ccc(-c2nnn(CC(=O)c3c[nH]c4ccccc34)n2)cc1	none
CCC(=O)Nc1ccc(SCC(=O)Nc2ccc(F)cc2)nn1	none (no result: PrPC surface inh, Rv3671c protease, PrP UTR inh, Mtb UGM inh, FadD28 binding)
Cc1ccc(C2=NC(=O)/C(=C/c3cc(O)c(O)c(Br)c3)S2)cc1	FadD28 binding 8.2 (no result: Rv3671c protease, Mtb UGM inh)
COc1ccc(CN2CCN(C(C)C(=O)N(C)Cc3cccc(F)c3)CC2)cc1OC (centres undefined)	PriA SSB inh 52
O=C(NCCC1=CCCCC1)c1ccc(Cn2c(=O)[nH]c3ccccc3c2=O)cc1	none (no result: PrPC surface inh, Rv3671c protease, PrP UTR inh, Mtb UGM inh, FadD28 binding)
COc1cc2c3nnc(-c4ccccc4)c-3cn(Cc3ccccc3F)c2cc1OC	Mtb UGM inh 11 (no result: PrP UTR inh, FadD28 binding)
c1ccc2cc(CCO[C@H]3CCCCO3)ncc2c1	none
O=C(NCCCn1ccnc1)C(=O)NCC1OCCN1S(=O)(=O)c1ccc2c(c1)OCCO2 (centres undefined)	PriA SSB inh 23!
N#Cc1nc(Cc2ccccc2)oc1N1CCC(Cc2ccccc2)CC1	PriA SSB inh 50
COc1cc(C2c3cc4c(cc3C(O)C3COCC23)OCO4)cc(OC)c1OC (centres undefined)	none (no result: Rv3671c protease, Mtb UGM inh)
O=C(c1ccccc1S(=O)(=O)C(F)F)N(CCc1cccs1)Cc1ccco1	none (no result: PrPC surface inh, Rv3671c protease, PrP UTR inh, Mtb UGM inh, FadD28 binding)
CC(=NNc1nc2ccccc2o1)c1ncccn1	PriA SSB inh 101 (no result: Rv3671c protease, Mtb UGM inh)
NC(=O)c1ccc(-c2noc(-c3cccc(Cl)c3)n2)cc1	none
Cc1nc(SCC(=O)Nc2cc(Cl)ccc2[N+](=O)[O-])nc(C)c1C	PriA SSB inh 52
COc1cccc(NC(=O)NCC2CN(c3ccc(Cl)c(Cl)c3)C(=O)O2)c1OC (centres undefined)	none (no result: PrPC surface inh, Rv3671c protease, PrP UTR inh, Mtb UGM inh, FadD28 binding)
O=C(Nc1ccc(Cl)cc1)N1CCC[C@H](c2nnc(-c3ccc4c(c3)OCO4)o2)C1	none (no result: PrPC surface inh, Rv3671c protease, PrP UTR inh, Mtb UGM inh, FadD28 binding)
Cc1cc(C)cc(NS(=O)(=O)c2ccc(-c3cnc(C4CC4)o3)cc2)c1	PrP UTR inh 67
CC(=O)OCC(=O)Nc1c(C)cccc1C	none

Assay outcomes from PubChem.
